A short description of experiment [1]: Quantitative High-Throughput drug screen in 47 multiple myeloma cell lines against the NCATS MIPE library collection: JIM3_ECACC cell viability assay (AID 1918963; also: nearly all actives have a fitted effect of over 35% in size; also: potency is read from the fitted curve at half-maximal effect). Put shortly: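 CellTiter-Glo luminescence (ATP) after 48 h compound exposure, 37C/5% CO2; 500 cells/well; MIPE 4.0 approved/investigational drugs pinned in; DMSO = 100%, media only = 0% viability.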

A short description of experiment [2]: Quantitative High-Throughput drug screen in 47 multiple myeloma cell lines against the NCATS MIPE library collection: INA6_PLB cell viability assay (AID 1918965; also: nearly all actives have a fitted effect of over 55% in size; also: potency is read from the fitted curve at half-maximal effect). Put shortly:
(§1)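 Myeloma cells (500 per well) were exposed to MIPE 4.0 compounds by pin transfer and incubated 48 hours at 37C, 5% CO2. Viability was read as ATP by CellTiter-Glo luminescence, normalised to DMSO (100%) and media-only (0%) wells.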

Experiment [3] is described as follows: Quantitative High-Throughput drug screen in 47 multiple myeloma cell lines against the NCATS MIPE library collection: JJN3_DSMZ cell viability assay (AID 1918966; also: nearly all actives have a fitted effect of over 50% in size; also: potency is read from the fitted curve at half-maximal effect). An outline of the steps: (§2)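 Steps: seed 500 cells per well; pin-transfer MIPE 4.0 library; incubate 48 h at 37C, 5% CO2, humidified; add CellTiter-Glo, 5 min room temperature; read luminescence.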

Experiment [4] is described as follows: Quantitative High-Throughput drug screen in 47 multiple myeloma cell lines against the NCATS MIPE library collection: Karpas25_ECACC cell viability assay (AID 1918968; also: nearly all actives have a fitted effect of over 35% in size; also: potency is read from the fitted curve at half-maximal effect). An outline of the steps:
as §2

Experiment [5] in a line: Quantitative High-Throughput drug screen in 47 multiple myeloma cell lines against the NCATS MIPE library collection: KMS27_JCRB cell viability assay (AID 1918970). Also: nearly all actives have a fitted effect of over 30% in size. Also: potency is read from the fitted curve at half-maximal effect. Particulars: KMS27 myeloma cells, CellTiter-Glo ATP viability, 48 h; viability (% of DMSO): at 45.8 µM (top of the series). Put shortly:
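KMS27_JCRB myeloma cells, 500 per well, exposed 48 h at 37 C, 5% CO2 to MIPE 4.0 compounds. Viability from ATP by CellTiter-Glo luminescence, normalized to DMSO (100%) and medium-only (0%) wells.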
Background: ATP-based viability assays read luminescence as a measure of living cells.

Experiment [6] can be described thus: Quantitative High-Throughput drug screen in 47 multiple myeloma cell lines against the NCATS MIPE library collection: KMS12PE_JCRB cell viability assay (AID 1918972). Also: nearly all actives have a fitted effect of over 30% in size. Also: potency is read from the fitted curve at half-maximal effect. Put shortly:
as §1

Experiment [7] is described as follows: Quantitative High-Throughput drug screen in 47 multiple myeloma cell lines against the NCATS MIPE library collection: H1112_PLB cell viability assay (AID 1918967; also: nearly all actives have a fitted effect of over 30% in size; also: potency is read from the fitted curve at half-maximal effect). An outline of the steps:
as §2

Experiment [8] in a line: Quantitative High-Throughput drug screen in 47 multiple myeloma cell lines against the NCATS MIPE library collection: KMS12BM_JCRB cell viability assay (AID 1918971). Also: nearly all actives have a fitted effect of over 35% in size. Also: potency is read from the fitted curve at half-maximal effect. Put shortly: as §2
Experiment [9] can be described thus: Quantitative High-Throughput drug screen in 47 multiple myeloma cell lines against the NCATS MIPE library collection: JIM1_ECACC cell viability assay (AID 1918964). Put shortly: as §2

Results filed as inconclusive are left out. Calls of active or inactive are those of the source. Calls follow the shape of the dose curve; as a rule, active = well fitted curve in the direction sought with a large enough effect; inconclusive = small, poorly fitted or top-dose-only effect, or another doubt; inactive = no such curve, though single readings can be large; an effect the other way counts as inactive or inconclusive.

As for `COc1ccc2c(c1)c(C1=C(c3c[nH]c4ccccc34)C(=O)NC1=O)cn2CCCN(C)C`, the Potency in experiment [1] was 13.2 µM (active); in experiment [2] it was 0.526 µM (active); in [3], 20.9 µM (active); in experiment [4], 20.9 µM (active); in [5], 18.7 µM (active); in [6] it was 16.6 µM (active).
For the compound `Cc1cc2nc3c(=O)[nH]c(=O)nc-3n(CC(O)C(O)C(O)CO)c2cc1C` (configuration not stated), the Potency entry in [1], in [2], in experiment [7], in experiment [4] and in experiment [6] was “inactive” each time. In addition, the Potency in experiment [3] is 2.64 µM (active).
Turning to `O=c1[nH]c(=O)n([C@H]2C[C@@H](O)[C@@H](CO)O2)cc1C(F)(F)F`, the Potency entry in experiment [1] and in experiment [3] was “inactive” in each case. For the same compound, the Potency in [2] is 1.87 µM (active); in [7], 5.26 µM (active); in experiment [4], 10.5 µM (active); in experiment [5], 7.43 µM (active); in experiment [8] it was 8.33 µM (active).
For `CC1(C)OC2CC3C4CC(F)C5=CC(=O)C=CC5(C)C4C(O)CC3(C)[C@]2(C(=O)CO)O1` (some centres not stated), the Potency entry in [1], in experiment [2], in [3], in [7] and in experiment [5] was “inactive” throughout. Also, in experiment [4], the Potency was 0.0833 µM (active).
In the case of `N[C@@H](CC(=O)N1CCn2c(nnc2C(F)(F)F)C1)Cc1cc(F)c(F)cc1F`, the Potency entry in experiment [1], in experiment [9], in [7], in experiment [4], in [5] and in experiment [8] was “inactive” throughout. Also, in experiment [6], the Potency result is “inactive”.
Take `C[C@]12C=CC(=O)C=C1CC[C@@H]1[C@@H]2[C@@H](O)C[C@@]2(C)[C@@H]1CC[C@]2(O)C(=O)CO`: the Potency entry in [1], in [7], in [5] and in experiment [6] was “inactive” in each case. Besides, the Potency in experiment [2] is 5.9 µM (active); in experiment [4], 0.296 µM (active); in [8], 11.8 µM (active).
`CC(C)CN(C[C@@H](O)[C@H](Cc1ccccc1)NC(=O)O[C@H]1CO[C@H]2OCC[C@H]21)S(=O)(=O)c1ccc(N)cc1`: the Potency was 13.2 µM (active) in [1]; 23.5 µM (active) in [3]; 2.09 µM (active) in [7]; 3.72 µM (active) in experiment [4]; 20.9 µM (active) in experiment [8]. The Potency result in experiment [6] is “inactive”.
In the case of `Cc1ccccc1-n1c(Cn2nc(-c3cccc(O)c3)c3c(N)ncnc32)nc2cccc(C)c2c1=O`, the Potency in experiment [1] is 3.72 µM (active); in experiment [2], 1.05 µM (active); in experiment [7], 2.64 µM (active); in experiment [4], 2.64 µM (active); in [5], 0.469 µM (active); in [8], 8.33 µM (active). Moreover, the Potency in experiment [6] is 0.935 µM (active).
With `Cc1cccc2c1CC[C@H](CN1CCC(c3c(Cl)cccc3Cl)CC1)C[C@@H]2O`, the Potency is 14.8 µM (active) in experiment [1], 18.7 µM (active) in experiment [2], 18.7 µM (active) in experiment [4] and 16.6 µM (active) in [8].
For the compound `CC[C@H](CC#N)OC(=O)N[C@@H](C)c1cccc(NC(=O)Nc2ccc(-c3cnco3)c(OC)c2)c1`, the Potency in [1] was 1.32 µM (active); in experiment [2], 1.05 µM (active); in experiment [7] it was 1.66 µM (active); in [5] it was 14.8 µM (active); in experiment [8], 1.48 µM (active); in [6], 14.8 µM (active).
Turning to `CC1(C)CC(=O)c2c(C(F)(F)F)nn(-c3ccc(C(N)=O)c(NC4CCC(O)CC4)c3)c2C1` (configuration not stated), the Potency in experiment [1] was 0.105 µM (active); in experiment [3] it was 0.0662 µM (active). The Potency result in experiment [5] and in [6] was “inactive” throughout.
For the compound `COC(=O)[C@H](c1ccccc1Cl)N1CCc2sccc2C1`, the Potency entry in experiment [1] and in experiment [8] was “inactive” each time. The Potency in experiment [3] was 20.9 µM (active).
Regarding `COc1ccc(CCN(C)CCCOc2ccc(S(=O)(=O)c3[nH]c4ccccc4c3C(C)C)cc2)cc1OC`, the Potency in [1] was 18.7 µM (active); in [2], 16.6 µM (active); in experiment [7] it was 18.7 µM (active); in experiment [8] it was 23.5 µM (active). Moreover, the Potency result in [5] and in [6] was “inactive” each time.
Take `CNc1nc(-c2ccc3c(N)n[nH]c3c2)cc(N2C[C@@H](C(=O)NC3CCCCC3)CC[C@@H]2C)n1`: the Potency in [1] was 6.62 µM (active); in experiment [2], 2.09 µM (active); in [4], 2.09 µM (active); in experiment [5] it was 10.5 µM (active).
On to `CC(O)=C(C#N)C(=O)Nc1ccc(C(F)(F)F)cc1`, for which the Potency in [1] is 23.5 µM (active); in [2], 26.4 µM (active); in [4], 26.4 µM (active); in [8], 14.8 µM (active).
As to `CCCCc1ccc(NS(=O)(=O)c2ccc(C)c(C(=O)N3CCN(c4cccc(C)c4C)CC3)c2)cc1`, the Potency in [1] was 16.6 µM (active); in experiment [3], 23.5 µM (active); in experiment [8], 20.9 µM (active). The Potency result in [5] is “inactive”.
Regarding `CO[C@@H]1C(N(C)C(=O)c2ccccc2)C[C@H]2O[C@]1(C)n1c3ccccc3c3c4c(c5c6ccccc6n2c5c31)C(=O)NC4=O` (some centres not stated), the Potency in [1] is 6.62 µM (active); in [2], 1.48 µM (active); in [6], 1.66 µM (active). Further, the Potency entry in [8] was “inactive”.
`COc1cc2ncnc(Nc3cc(Br)c(O)c(Br)c3)c2cc1OC`: the Potency in experiment [1] was 0.935 µM (active); in [2], 0.148 µM (active); in experiment [7], 0.0418 µM (active); in experiment [8] it was 0.0019 µM (active); in experiment [6], 6.62 µM (active).
For the compound `CCC(c1ccc(O)cc1)C(CC)c1ccc(O)cc1` (configuration not stated), the Potency entry in [1], in experiment [2] and in [6] was “inactive” each time. The Potency in experiment [7] was 8.33 µM (active).
As to `CC(C)N(CCCNC(=O)Nc1ccc(C(C)(C)C)cc1)C[C@H]1O[C@@H](n2cc(Br)c3c(N)ncnc32)[C@H](O)[C@H]1O`, the figures for the Potency in experiment [1], in experiment [2] and in experiment [4] were 29.6 µM (active), 18.7 µM (active) and 14.8 µM (active), respectively. Moreover, the Potency entry in experiment [5] and in experiment [6] was “inactive” throughout.
`COc1cc2c(cc1OC)CC(=O)N(CCCN(C)C[C@H]1Cc3cc(OC)c(OC)cc31)CC2`: the Potency result in [1] and in experiment [2] was “inactive” each time. In addition, the results for the Potency in experiment [7], in [4] and in experiment [6] were 3.72 µM (active), 4.69 µM (active) and 20.9 µM (active), respectively.
On to `O=C1NC(=O)C(=Cc2ccc(-c3ccc(F)cc3O)o2)S1`, for which the Potency entry in [1] and in experiment [6] was “inactive” throughout. Moreover, the Potency is 7.43 µM (active) in experiment [2], 20.9 µM (active) in [7], 2.09 µM (active) in [5] and 37.2 µM (active) in experiment [8].
On to `CC(C)C[C@H](NC(=O)c1cc2ccccc2s1)C(=O)N1CCN(C(=O)[C@H](CO)NS(=O)(=O)c2ccc(Cl)cc2Cl)CC1`, for which the Potency in experiment [1] is 20.9 µM (active); in experiment [3], 18.7 µM (active); in experiment [7], 20.9 µM (active); in experiment [4], 26.4 µM (active); in [8] it was 18.7 µM (active). Also, the Potency result in experiment [5] was “inactive”.

These data come from PubChem BioAssay (NCATS).
